Values without a mark were called inactive. Records with an inconclusive call do not appear. Where a call stands in place of a potency, no number is given. Calls of active or inactive are those of the source. Unless noted, calls come from the whole dose curve; as a rule, active = well fitted curve in the direction sought with a large enough effect; inconclusive = small, poorly fitted or top-dose-only effect, or another doubt; inactive = no such curve, though single readings can be large; an effect the other way counts as inactive or inconclusive.
Tests used:
[1] = qHTS for compounds that reverse cellular toxicity of Amyloid beta (A-beta) peptide in yeast: LOPAC Validation Assay (AID 720559)
Method in brief: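 Medium dispensed, compounds pinned, A-beta yeast suspension added; plates held at 30 C for 48 hr; absorbance measured at 600 nm to gauge growth; values scaled between DMSO and FeCl3/clioquinol (equimolar) controls.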

[2] = qHTS for Activators of Parkin Expression: LOPAC Validation Assay (NLuc Reporter) (AID 720572; note: potency is the fitted concentration of half-maximal effect)
Method in brief: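 Compound effects on Parkin promoter activity were measured as NanoLuc luminescence after 24 h at 37 C. The neuronal reporter line also carried FLuc, which was read first. LOPAC compounds were tested at 7 concentrations, with normalization to DMSO (0%) and positive control (100%).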

[3] = qHTS for Activators of Parkin Expression: LOPAC Validation Assay (FLuc Reporter) (AID 720573)
Method in brief: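 Cells seeded, 24 h; compounds pinned, 7-pt dose response; 24 h at 37 C/5% CO2; volume reduced; FLuc reagent 10 min RT; luminescence read. Normalization: DMSO = 0, positive control = 100%.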

[4] = qHTS assay for small molecule agonists of the antioxidant response element (ARE) signaling pathway measured by Nrf2-dependant transcriptional activity (AID 720636; active = well fitted curve in the direction sought with a large enough effect in the repeat runs; an effect the other way counts as inactive or inconclusive)
Method in brief: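 Nrf2-dependent transcription read as ONE-Glo luciferase signal from ARE-luc HepG2 reporter cells after 16 hr compound treatment at 37 C, 5% CO2, in assay medium with 1% dialyzed FBS.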

[5] = qHTS assay for small molecule agonists of the antioxidant response element (ARE) signaling pathway measured by Nrf2-dependant transcriptional activity - cell viability counter screen (AID 720653; active = well fitted curve in the direction sought with a large enough effect in the repeat runs; an effect the other way counts as inactive or inconclusive); conditions: ARE-bla HepG2 viability, CellTiter-Glo ATP luminescence, 16 h; hits give low values
Method in brief: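 Cytotoxicity counter screen: intracellular ATP quantified by CellTiter-Glo luminescence in the same ARE-bla HepG2 plates, after 16 h compound exposure and a 2 h beta-lactamase substrate step.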

Which results are given for CCCc1c(-c2ccc(O)cc2)nn(-c2ccc(O)cc2)c1-c1ccc(O)cc1?
outcome [1]: inactive; Potency [2]: 2060 nM (active); Potency [3]: inactive; outcome [4]: inactive; max response [5]: -5.61%

With O=C1OC(=O)C2C3CCC(O3)C12 (stereo not given) as the compound, how does the outcome [1] read?
Its outcome is “inactive”.

What about the Potency [3] of the same compound?
The Potency was “inactive”.

Which results are given for C[N+](C)(C)CC=O?
Potency [2]: inactive; Potency [3]: inactive

With O=[N+]([O-])c1cccc2cn[nH]c12 as the compound, how does the Potency [2] read?
The Potency was “inactive”.

What about the Potency [3] of the same compound?
Its Potency is “inactive”.

Which results are given for CCC1(O)CC2CN(CCc3c([nH]c4ccccc34)[C@@](C(=O)OC)(c3cc4c(cc3OC)N(C=O)C3[C@]45CCN4CC=C[C@@](CC)([C@@H](OC(C)=O)[C@]3(O)C(=O)OC)[C@H]45)C2)C1 (stereo not given in full)?
outcome [1]: inactive; Potency [3]: inactive

With c1ccc(C(NCc2cccnc2)(c2ccccc2)c2ccccc2)cc1 as the compound, how does the Potency [2] read?
Its Potency is “inactive”.

And the Potency [3]?
The Potency was “inactive”.

Which Potency [3] does the source give for NC(Cc1cccc(-c2ccccc2CP(=O)(O)O)c1)C(=O)O (stereo not given) here?
The Potency was “inactive”.

For O=c1[nH]c(=O)c2nc3ccccc3nc2[nH]1, which outcome [1] is on record?
The outcome was “inactive”.

And the Potency [3]?
The Potency was “inactive”.

For O=c1[nH]c2cc(Cl)ccc2c(O)c1-c1ccc(Oc2ccccc2)cc1, which outcome [1] is on record?
Its outcome is “inactive”.

And the Potency [2]?
The Potency was “inactive”.

And the Potency [3]?
The Potency was “inactive”.

What does the source list for COc1cc(CNC(=O)CCCCCCC(C)C)ccc1O?
outcome [1]: inactive; Potency [3]: inactive

Which Potency [2] does the source give for S=C(S)N1CCCC1 here?
The Potency was “inactive”.

And the Potency [3]?
The Potency was “inactive”.

Which results are given for CCCCCCCCCCCCCCSCC(=O)O?
outcome [1]: inactive; Potency [3]: inactive; max response [5]: 2.74%

What does the source list for NC[C@@H]1O[C@H](c2ccccc2)Cc2c1ccc(O)c2O?
outcome [1]: inactive; Potency [3]: inactive

Which results are given for Nn1nnc2ccccc21?
outcome [1]: inactive; Potency [3]: inactive

Which results are given for CCCCS(=N)(=O)CC[C@H](N)C(=O)O (stereo not given in full)?
Potency [2]: inactive; Potency [3]: inactive

With Nc1nc2ccc(Cl)cc2c2nc(-c3ccco3)nn12 as the compound, how does the Potency [2] read?
The Potency was “inactive”.

Which outcome [1] does the source give for O=C(O)CCC(=O)N1CCCC1C(=O)O (stereo not given) here?
Its outcome is “inactive”.

And the Potency [3]?
The Potency was “inactive”.

With Cn1c(=O)c2c(nc(/C=C/c3cccc(Cl)c3)n2C)n(C)c1=O as the compound, how does the Potency [2] read?
The Potency was “inactive”.

And the Potency [3]?
Its Potency is “inactive”.

With CCCCCCCC/C=C\CCCCCCCC(=O)NCCc1ccc(O)c(O)c1 as the compound, how does the Potency [3] read?
The Potency was “inactive”.

— PubChem BioAssay (NCATS)
